PubChem BioAssay AID1259313 (Sanford-Burnham Center for Chemical Genomics, 2017)
Where “and” joins values, the source holds several entries; their conditions need not be identical. Identical values can stand only once. About 8,500 (2.5%) of roughly 340,000 compounds were called active.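 Rule for the calls: active = melting temperature shift of at least 10% of the positive control shift, at one fixed dose; inactive = the rest.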 What follows is part of a selection rich in actives, with near analogues and random picks from the rest.

Each molecule was assayed on Glutamate receptor ionotropic, NMDA 3A (GRIN3A) ligand-binding domain (assay: NR3A LBD thermal stabilization by compounds – biophysical, differential scanning fluorimetry, uHTS, primary screen (AID 1259313)). Details: at 25 µM, hits give high values, 0% = protein alone, 100% = glycine-bound protein.
With `Cc1nn(C)cc1/C=C1\CCC/C(=C\c2cn(C)nc2C)C1=O` the Tm shift relative to glycine control was -1.19% (inactive). `c1ccc(CN2CCC(N=C3NN=C(c4ccc5c(c4)OCCO5)CS3)CC2)cc1` was tested, and the Tm shift relative to glycine control was -2.04% (inactive). In the case of `O=C(NCCCn1ccnc1)c1cc(-c2ccccc2)on1`, the Tm shift relative to glycine control is reported as 1.42% (inactive). In the case of `CCC(C)n1[nH]c(=O)cc1N` (configuration not stated), the Tm shift relative to glycine control is reported as -2.66% (inactive). With `CCC(C)(C)NC(=O)CN(C(=O)CCC(=O)Nc1nccs1)c1ccc2c(c1)OCO2` the Tm shift relative to glycine control was -1.69% (inactive). For `CCN(CC(=O)Nc1c(F)cccc1F)C(=O)CN1c2cccc3cccc(c23)S1(=O)=O`, the Tm shift relative to glycine control was -0.42% (inactive). For `O=C(Cn1cnc2c(OCc3ccccc3)ncnc21)NCc1nc2ccccc2[nH]1`, the Tm shift relative to glycine control was -0.08% (inactive). In the case of `C/C(Cl)=C\Cn1c(Nc2cccc(C)c2)nc2c1c(=O)n(C)c(=O)n2C`, the Tm shift relative to glycine control is reported as 18.4% (active). With `COc1ccccc1/C=N/N1CCN(Cc2ccccc2Cl)CC1` the Tm shift relative to glycine control was 3.27% (inactive). With `O=C(Nc1ccc(NC(=O)c2cccs2)cc1)c1ccc2ccccc2c1` the Tm shift relative to glycine control was 25.1% (active). In the case of `Cc1[nH]nc(-c2ccc(OCc3cnn(-c4ccccc4)c3)cc2O)c1Oc1ccc(Cl)cc1`, the Tm shift relative to glycine control is reported as 22.7% (active). `O=[N+]([O-])c1ccc(N/N=C/c2ccccc2)cc1` was tested, and the Tm shift relative to glycine control was 29.2% (active). In the case of `O=C(C[n+]1ccc2c(c1)nnn2-c1ccccc1)c1ccc(Cl)cc1`, the Tm shift relative to glycine control is reported as -2.3% (inactive). With `O=c1[nH]cnc(O)c1C(c1ccc(F)cc1)c1c(O)nc[nH]c1=O` the Tm shift relative to glycine control was 0.87% (inactive). In the case of `Cc1ccc(C)c(NC(=O)COC(=O)c2nn(C)c(=O)c3ccccc23)c1`, the Tm shift relative to glycine control is reported as 0.34% (inactive). `Cc1cccc(C(=O)Nc2ccc(C(=O)N/N=C/c3cccc(C)n3)cc2)c1` was tested, and the Tm shift relative to glycine control was -13.7% (inactive). In the case of `CCCCNC(=O)CSc1nc2ccc(NC(=O)CSc3nnc(COc4ccccc4C)n3C)cc2s1`, the Tm shift relative to glycine control is reported as -6% (inactive). For `O=C(Cc1ccccc1)Nc1cccc(C(=O)N/N=C/c2ccco2)c1`, the Tm shift relative to glycine control was 1.04% (inactive). In the case of `O=C(O)c1ccc([N+](=O)[O-])cc1Sc1ccsc1`, the Tm shift relative to glycine control is reported as 1.67% (inactive). In the case of `COc1ccc(C2OCC3(CO2)SC(=O)NC3=O)cc1OC` (configuration not stated), the Tm shift relative to glycine control is reported as -1.38% (inactive). In the case of `CNC(=S)N/N=C/c1ccc(N2CCOCC2)s1`, the Tm shift relative to glycine control is reported as -0.99% (inactive). In the case of `OCCCC1CCCCN1Cc1nc(Cc2ccccc2Cl)no1` (configuration not stated), the Tm shift relative to glycine control is reported as 0.08% (inactive). With `COc1cc(C(=O)Nn2c(CC(C)C)nc3ccccc3c2=O)cc(OC)c1OC` the Tm shift relative to glycine control was -0.54% (inactive). For `CS(=O)(=O)c1sc(C(=O)NC(=S)Nc2ccc(OC(F)(F)F)cc2)c2c1C=CCC2`, the Tm shift relative to glycine control was 11.4% (active). `CCCCCN(C(=O)NC(=O)Nc1ccccc1C)S(C)(=O)=O` was tested, and the Tm shift relative to glycine control was -1.26% (inactive). For `CCOC(=O)CN(C(=O)COc1nc(C)cc(C)c1C#N)c1ccc(Cl)cc1`, the Tm shift relative to glycine control was 0.21% (inactive). In the case of `CCCCn1c(N)c(N(CCC(C)C)C(=O)CC2OC(=O)c3ccccc32)c(=O)[nH]c1=O` (configuration not stated), the Tm shift relative to glycine control is reported as -1.19% (inactive). For `COc1cccc(/C=C2\Sc3ccc(C(=O)NCC4CCCO4)cc3N(C)C2=O)c1` (configuration not stated), the Tm shift relative to glycine control was -11.6% (inactive). For `COc1ccc(NCc2nnc(SCc3ccccc3)n2-c2ccc(OC)cc2)cc1`, the Tm shift relative to glycine control was -0.87% (inactive). With `COC(C(=O)NCc1ccccc1C)c1ccccc1` (configuration not stated) the Tm shift relative to glycine control was -0.62% (inactive). `CCN(CC)Cc1c(C(=O)OC)nnn1-c1nonc1N` was tested, and the Tm shift relative to glycine control was -0.56% (inactive). For `O=C(Nc1nnc(SCc2ccccc2Cl)s1)c1cccc([N+](=O)[O-])c1`, the Tm shift relative to glycine control was -14.6% (inactive). For `COC(=O)c1cccc(-n2[nH]nnc2=S)c1`, the Tm shift relative to glycine control was -0.34% (inactive). `Clc1ccc(Nc2ccc3ccccc3n2)cc1` was tested, and the Tm shift relative to glycine control was 45% (active). For `CCOC(=O)c1sc(-c2cccc([N+](=O)[O-])c2)cc1N`, the Tm shift relative to glycine control was 20.4% (active). For `COc1ccc(CCNC(=O)COC(=O)Cc2ccccc2F)cc1`, the Tm shift relative to glycine control was 1.52% (inactive). `CCc1ccccc1NC(=O)CSc1nnc([C@@H](NC(=O)OC(C)(C)C)C(C)CC)o1` (some centres not stated) was tested, and the Tm shift relative to glycine control was -1.3% (inactive). With `COC(=O)c1ccc(CN(c2ccccc2OC)S(=O)(=O)c2cccs2)o1` the Tm shift relative to glycine control was 0% (inactive). `O=C(NCc1cccnc1)c1cccc(-c2cc3ccccc3oc2=O)c1` was tested, and the Tm shift relative to glycine control was -2.7% (inactive). In the case of `Brc1ccc(-c2csc(N/N=C/c3ccc4c(c3)OCO4)n2)cc1`, the Tm shift relative to glycine control is reported as 23.4% (active). `CN(C)c1ccc(NC(=O)CSc2n[nH]c(-c3ccco3)n2)cc1` was tested, and the Tm shift relative to glycine control was 0.92% (inactive). In the case of `Cc1nc(NNC(=O)c2ccccc2)cc(-c2ccccc2)n1`, the Tm shift relative to glycine control is reported as -0.16% (inactive). With `COc1ccc(/C=N/NC(=O)Nc2ccc3nsnc3c2)c(OC)c1` the Tm shift relative to glycine control was -2.88% (inactive). `CN(CC1CCCN(CCc2cccc(C(F)(F)F)c2)C1)C(=O)c1ccc2nc[nH]c2c1` (configuration not stated) was tested, and the Tm shift relative to glycine control was 1.25% (inactive). For `COc1ccc(CN2CCNC(=O)C2CC(=O)N(C)Cc2ccccn2)cc1OC` (configuration not stated), the Tm shift relative to glycine control was 2.19% (inactive). With `CCOc1ccc(-c2cc(C(=O)N/N=C/c3ccc(O)cc3)c3ccccc3n2)cc1` the Tm shift relative to glycine control was 3.69% (inactive). `COc1ccc(C(=O)N2CCCCC2C(=O)Nc2ccc(-n3nc(C)cc3C)cc2)o1` (configuration not stated) was tested, and the Tm shift relative to glycine control was 6.75% (inactive). With `CC1CCCCC1NC(=O)C1CCCN1S(=O)(=O)c1cccc2nsnc12` (configuration not stated) the Tm shift relative to glycine control was -1.29% (inactive). With `Cc1ccc(C)c(NC(=O)C(OC(=O)c2ccc(C)s2)c2ccccc2)c1` (configuration not stated) the Tm shift relative to glycine control was -6.89% (inactive). In the case of `Nc1ccc(SCCN2C(=O)c3ccccc3C2=O)cc1`, the Tm shift relative to glycine control is reported as -0.18% (inactive). For `Cc1ccc(-c2csc(-c3c[nH]c4ccccc34)n2)cc1`, the Tm shift relative to glycine control was 25.6% (active). In the case of `O=C(Nc1ccccc1)Nc1nc2ccccc2s1`, the Tm shift relative to glycine control is reported as 26.3% (active). For `Cc1noc(C)c1S(=O)(=O)Nc1ccc(C(=O)N2CCN(c3ccc(F)cc3)CC2)cc1`, the Tm shift relative to glycine control was -0.58% (inactive). For `FC(F)(F)c1cccc(-c2cc3ccccc3nc2N2CCCC2)c1`, the Tm shift relative to glycine control was -0.24% (inactive). With `CCOC(=O)c1c(C)[nH]c(C2=NNC(=NC(C)COC)SC2)c1C` (configuration not stated) the Tm shift relative to glycine control was -1.92% (inactive). In the case of `COc1cccc(CNC(=O)c2nnn(CC(=O)Nc3cc(Cl)ccc3C)c2N)c1`, the Tm shift relative to glycine control is reported as 2.58% (inactive). For `Cc1ccc(CC2CC(=O)N(c3cc(C)ccc3C)C2=O)cc1` (configuration not stated), the Tm shift relative to glycine control was -1.45% (inactive). `Cc1ccc(-n2ncc3c(N4CCN(c5ccc(F)cc5)CC4)ncnc32)c(C)c1` was tested, and the Tm shift relative to glycine control was 10.6% (active). In the case of `CCCn1nc(C(=O)Nc2ccc3nc(C)sc3c2)c2ccccc2c1=O`, the Tm shift relative to glycine control is reported as -1.69% (inactive). `COc1ccc(C(=O)Nc2cc(C)ccc2NC(=O)COc2ccccc2)cc1` was tested, and the Tm shift relative to glycine control was -0.91% (inactive). In the case of `C#C[C@]1(O)CC[C@H]2[C@@H]3CCC4=CC(=O)CC[C@@H]4[C@H]3CC[C@@]21CC`, the Tm shift relative to glycine control is reported as 1.26% (inactive) and -0.79% (inactive). With `O=C(COc1ccccc1F)NNC(=O)c1cc(Br)ccc1Cl` the Tm shift relative to glycine control was 0.51% (inactive). In the case of `COC(=O)c1ccccc1NC(=O)Cc1ccccc1OC`, the Tm shift relative to glycine control is reported as -0.63% (inactive). With `CCOc1cc(/C=N/Nc2cc(C)nc3ccc(C)cc23)ccc1O` the Tm shift relative to glycine control was -6.31% (inactive). With `COc1ccc(Cn2c(=S)[nH]c3cc(C(=O)N4CCCCC4)ccc3c2=O)cc1` the Tm shift relative to glycine control was 0.18% (inactive). With `Cc1nc(COc2cc3oc(=O)cc(C)c3cc2Cl)cs1` the Tm shift relative to glycine control was -0.26% (inactive). In the case of `CN1C(=O)c2cccc3c(N)ccc(c23)C1=O`, the Tm shift relative to glycine control is reported as 11.8% (active). In the case of `C/C=C(/C)C(=O)O[C@@H]1c2cc3c(c4c2[C@@]2(CO4)C(=O)C(OC)=C(OC)C=C2C[C@@H](C)[C@H]1C)OCO3`, the Tm shift relative to glycine control is reported as 0.32% (inactive). `Cc1cccc(N2C(=O)c3ccc(C(=O)Nc4cccc(C(=O)O)c4)cc3C2=O)c1` was tested, and the Tm shift relative to glycine control was 11.6% (active). For `C=C(C)CNC(=S)/N=c1\scc(C)n1CC`, the Tm shift relative to glycine control was 0.78% (inactive). For `O=C(Nc1ccc(Cl)cc1)C1c2cccc[n+]2CC(=O)N1Cc1ccc2c(c1)OCO2` (configuration not stated), the Tm shift relative to glycine control was 0.68% (inactive). For `O=C(CSCc1ccc([N+](=O)[O-])cc1)NCCSCc1ccccc1`, the Tm shift relative to glycine control was 1.53% (inactive). With `OC(CNCc1ccc(Cl)c(Cl)c1)c1ccccc1` (configuration not stated) the Tm shift relative to glycine control was 2.04% (inactive). In the case of `OCCCNc1nccc(-c2cc(Nc3cccc(Cl)c3)ncn2)n1`, the Tm shift relative to glycine control is reported as 21.3% (active). `COc1cc2ccccc2cc1C(=O)N(CCN(C)C)c1nc2c(F)cccc2s1` was tested, and the Tm shift relative to glycine control was 3.31% (inactive). For `COc1cc(NC(=O)c2[nH]cnc2C(N)=O)cc(C(=O)Nc2cccc(C(F)(F)F)c2)c1`, the Tm shift relative to glycine control was 14.8% (active). `Cc1cc(C)n(S(=O)(=O)c2cccc([N+](=O)[O-])c2)n1` was tested, and the Tm shift relative to glycine control was -0.54% (inactive). In the case of `O=C1/C(=C\c2ccc(O)cc2)CCC1CNc1ccc(Cl)cc1` (configuration not stated), the Tm shift relative to glycine control is reported as 21.3% (active). In the case of `Cc1nc(SCC(=O)N2CCc3ccccc3C2)c2c(C)c(C)sc2n1`, the Tm shift relative to glycine control is reported as -0.44% (inactive). With `COc1ccc(CCC(=O)OCC(=O)Nc2ccc(C)c(S(=O)(=O)N(C)C)c2)cc1` the Tm shift relative to glycine control was -3.89% (inactive). With `Fc1ccc(/C=N/n2c(COc3ccccc3)n[nH]c2=S)cc1` the Tm shift relative to glycine control was -0.74% (inactive). For `O=C(NCc1cccnc1)C(=O)Nc1nc(-c2ccccc2)cs1`, the Tm shift relative to glycine control was -0.2% (inactive). `O=C1N=C(N2CCc3ccccc3C2)S/C1=C\c1ccc(O)cc1` was tested, and the Tm shift relative to glycine control was -10.4% (inactive). For `C/C(Cc1ccccc1)=N\NC(=O)CNC(=O)c1ccccc1Cl`, the Tm shift relative to glycine control was 0% (inactive). In the case of `COc1ccc(S(=O)(=O)N2CCCCCC2)cc1NC(=O)Cc1ccc(OC)c(OC)c1`, the Tm shift relative to glycine control is reported as 0.44% (inactive). For `Cc1cc(=O)oc2c1ccc1ccccc12`, the Tm shift relative to glycine control was 0.49% (inactive). For `Cc1ccc(C(=O)OCC(=O)Nc2ccc(Cl)cn2)cc1S(=O)(=O)N1CCOCC1`, the Tm shift relative to glycine control was 3.32% (inactive). `COc1cc(C(=O)CCc2ccc3c(c2)OCO3)cc(OC)c1OC` was tested, and the Tm shift relative to glycine control was 0.46% (inactive). With `COc1ccc(-c2csc3ncnc(N4CCN(S(=O)(=O)c5cccc(F)c5)CC4)c23)cc1` the Tm shift relative to glycine control was -1.02% (inactive). In the case of `CC(C)Oc1ccc(/C=N/NC(=O)c2nnn(-c3nonc3N)c2CN(C)C2CCCCC2)cc1`, the Tm shift relative to glycine control is reported as 2.01% (inactive). With `Cc1onc(-c2c(F)cccc2Cl)c1C(=O)Nc1cccc(S(=O)(=O)N2CCCCC2)c1` the Tm shift relative to glycine control was -2.74% (inactive). For `O=C(Nc1ccccc1)c1ccc(NC(=O)c2cccs2)cc1`, the Tm shift relative to glycine control was 27% (active).
